# Molecular target: T1, v3.1_PPR14 (Artificial Sequence)
# T1 chain: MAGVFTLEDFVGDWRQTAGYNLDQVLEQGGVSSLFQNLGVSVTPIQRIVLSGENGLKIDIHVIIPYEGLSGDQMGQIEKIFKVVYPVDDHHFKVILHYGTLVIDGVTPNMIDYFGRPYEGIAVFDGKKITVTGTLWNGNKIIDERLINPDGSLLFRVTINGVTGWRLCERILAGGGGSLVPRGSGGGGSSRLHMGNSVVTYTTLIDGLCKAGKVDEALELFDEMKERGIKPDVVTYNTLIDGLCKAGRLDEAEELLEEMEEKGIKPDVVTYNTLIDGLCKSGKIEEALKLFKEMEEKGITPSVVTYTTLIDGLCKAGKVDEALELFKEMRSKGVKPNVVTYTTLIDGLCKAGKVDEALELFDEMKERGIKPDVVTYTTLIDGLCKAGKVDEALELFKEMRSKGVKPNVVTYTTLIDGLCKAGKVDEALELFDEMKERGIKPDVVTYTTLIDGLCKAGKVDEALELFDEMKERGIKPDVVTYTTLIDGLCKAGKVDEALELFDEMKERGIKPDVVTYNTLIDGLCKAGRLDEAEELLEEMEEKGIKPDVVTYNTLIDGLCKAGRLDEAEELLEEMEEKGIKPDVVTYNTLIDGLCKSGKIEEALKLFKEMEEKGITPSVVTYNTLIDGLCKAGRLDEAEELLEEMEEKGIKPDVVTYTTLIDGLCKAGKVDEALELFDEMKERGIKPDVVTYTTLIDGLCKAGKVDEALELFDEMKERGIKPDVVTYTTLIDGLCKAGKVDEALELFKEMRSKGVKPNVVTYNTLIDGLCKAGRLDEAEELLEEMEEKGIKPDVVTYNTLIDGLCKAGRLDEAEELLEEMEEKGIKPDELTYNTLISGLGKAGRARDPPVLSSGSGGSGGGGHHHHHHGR
# Assay: RPB-ELISA
# Details: tags: N-terminal luciferase, C-terminal 6xHis; label: 5'-biotin; ssRNA
# Method: RNA probes consisting of a designed 30-base sequence containing 18 bases of the target sequence and modified by biotinylation at the 5′ end (RNA_1, RNA_2, RNA_3, RNA_4, and RNA_5, SEQ ID NOS: 61 to 65) were synthesized (Grainer). To a streptavidin-coated plate (Thermo fisher), the 5′-end biotinylated RNA probes were added, reaction was allowed at room temperature for 30 minutes, and the plate was washed with a lysis buffer (20 mM Tris-HCl, pH 7.6, 150 mM NaCl, 5 mM MgCl₂, 0.5% NP-40, 1 mM DTT, 0.1% BSA). For background measurement, wells to which RNA was not added, but 100 μL of the lysis buffer, 1 μL of 100 mM DTT, and 1 μL of 40 unit/4 RNase inhibitor (Takara, 2313A) were added were also prepared. Then, 200 μL of a blocking buffer (20 mM Tris-HCl, pH 7.6, 150 mM NaCl, 5 mM MgCl₂, 0.5% NP-40, 1 mM DTT, 1% BSA) was added, and the plate surface was blocked at room temperature for 30 minutes. Then, 100 μL of E. coli lysate containing luciferase-fused PPR protein having a luminescence level of 1.5×10⁸ LU/μL was added to each well, and the binding reaction was allowed at room temperature for 30 minutes. The well was washed 5 times with 200 μL of a washing buffer (20 mM Tris-HCl, pH 7.6, 150 mM NaCl, 5 mM MgCl₂, 0.5% NP-40, 1 mM DTT). […] The background (luminescence signal value obtained with adding the PPR protein and without adding RNA) was subtracted from the luminescences of the samples to which a solution containing each RNA and PPR protein was added, and the obtained values were used as the binding powers between the PPR protein and RNA.
# By using the V3.1 motif, PPR proteins for the same 23 kinds of target sequences were similarly prepared (SEQ ID NOS: 411 to 433 for the nucleotide sequences, and SEQ ID NOS: 434 to 456 for the amino acid sequences), and bindings of all the combinations were analyzed by using RPB-ELISA. The experimental method was the same as that used in Example 3.
row,Sequence,binding signal [log2 luminescence]
1,GGUUAGAGAUACAGUGUG,22.5
2,GUGGGGGUGGUAGGAAAU,20.1

# — patent publication US20220289795, “EFFICIENT METHOD FOR PREPARING PPR PROTEIN AND USE OF THE SAME” (EditForce, Inc., published 2022)
